Source: PubChem BioAssay (NCATS)
Results filed as inconclusive are left out. Calls of active or inactive are those of the source. Calls follow the shape of the dose curve; as a rule, active = well fitted inhibition curve with a large enough effect; inconclusive = small, poorly fitted or top-dose-only effect; inactive = no such curve, though single readings can be large or run the other way.

Each molecule was assayed against Cytochrome P450 3A4 (Homo sapiens) (UniProt P08684) (assay: qHTS Assay for Inhibitors and Substrates of Cytochrome P450 3A4 (AID 884; also: nearly all actives have a fitted effect of over 50% in size)). Settings: recombinant CYP3A4, Luciferin-PPXE luminescence; series mostly up to 57.1 µM.
Outline: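 Luminescent readout of luciferin produced by CYP3A4 (20 nM) dealkylation of Luciferin-PPXE, 25 uM (its KM). NADPH-driven reaction ran 60 min at RT after 10 min compound preincubation; data scaled to 57 uM ketoconazole as 100% inhibition.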
% is scaled to controls: 0 for no effect and ±100 for the full control effect.

Chain of Cytochrome P450 3A4 (Homo sapiens) (P08684 whole entry, looked up): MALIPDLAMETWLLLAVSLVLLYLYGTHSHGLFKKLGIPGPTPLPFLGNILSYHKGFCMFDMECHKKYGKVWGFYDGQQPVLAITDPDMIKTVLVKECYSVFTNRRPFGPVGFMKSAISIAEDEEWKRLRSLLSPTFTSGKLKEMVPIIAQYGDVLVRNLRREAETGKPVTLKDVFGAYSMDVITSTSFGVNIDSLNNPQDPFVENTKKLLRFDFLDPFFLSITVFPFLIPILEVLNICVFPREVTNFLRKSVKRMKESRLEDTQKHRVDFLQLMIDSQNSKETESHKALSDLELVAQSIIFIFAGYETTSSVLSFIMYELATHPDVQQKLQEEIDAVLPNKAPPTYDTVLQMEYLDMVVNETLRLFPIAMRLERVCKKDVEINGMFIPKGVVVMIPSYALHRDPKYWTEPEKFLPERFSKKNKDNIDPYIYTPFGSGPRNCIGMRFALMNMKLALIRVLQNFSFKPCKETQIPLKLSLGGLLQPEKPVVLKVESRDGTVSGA

Activity change, negative = inhibition, inactive:
CCC(=O)[C@@]1(O)C(=O)N2C(=C3C(=O)OCCC31)N(Cc1ccccc1)C(C)=C(C(=O)OC)C2c1ccccc1 (stereo not given in full) -16% [at 11.4 µM]
CCOC(=O)OCC1OC(c2ccccc2)C=CC1Oc1ccc2oc(=O)cc(C)c2c1 (stereo not given) -10.6% [at 11.4 µM]
CCCc1cc2c(c(=O)o1)C(O)C1OC1C2=O (stereo not given) -24% [at 11.4 µM]
CC1CCC(C(=O)O)NC1c1cccc(N2CCCC2=O)c1 (stereo not given) -12.3% [at 11.4 µM]
Cc1cc(=O)oc2cc(OC3C=CC(C#CC(C)(C)C)OC3CO)ccc12 (stereo not given) -2.04% [at 11.4 µM]

Each molecule was assayed against Cytochrome P450 2D6 (Homo sapiens) (UniProt P10635) (assay: qHTS Assay for Inhibitors and Substrates of Cytochrome P450 2D6 (AID 891;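 also: luciferin methyl ether substrate demethylated by CYP2D6 with NADPH regeneration; nearly all actives have a fitted effect of over 60% in size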)). Settings: recombinant CYP2D6, luciferin-ME EGE luminescence; series mostly up to 11.4 µM.
Outline: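 Luminescent read-out of luciferin formed by 5 nM human CYP2D6 demethylating 30 uM Luciferin-ME EGE (Km level) over 60 min at room temperature after NADPH regeneration addition. Data normalized to full inhibition by 1.43 uM quinidine.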

Chain of Cytochrome P450 2D6 (Homo sapiens) (P10635 whole entry, looked up): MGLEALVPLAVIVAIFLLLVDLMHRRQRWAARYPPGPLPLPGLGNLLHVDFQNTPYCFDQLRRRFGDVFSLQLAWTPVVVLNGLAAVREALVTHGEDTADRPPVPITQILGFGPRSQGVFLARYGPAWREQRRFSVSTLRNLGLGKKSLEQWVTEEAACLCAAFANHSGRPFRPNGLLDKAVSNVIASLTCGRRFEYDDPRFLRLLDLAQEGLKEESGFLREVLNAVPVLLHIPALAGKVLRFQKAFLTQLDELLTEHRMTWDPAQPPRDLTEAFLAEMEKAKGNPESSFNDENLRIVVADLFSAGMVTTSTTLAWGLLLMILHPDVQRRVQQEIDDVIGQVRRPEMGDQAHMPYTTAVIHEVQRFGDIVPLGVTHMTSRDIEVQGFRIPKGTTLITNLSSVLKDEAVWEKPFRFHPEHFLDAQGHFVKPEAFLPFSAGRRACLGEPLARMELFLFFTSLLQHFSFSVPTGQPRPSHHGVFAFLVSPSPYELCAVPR

Potency, inactive:
COC(=O)NC(c1ccco1)[C@@]1(C(=O)OC)CCCC1=O (stereo not given in full)
COC(=O)NC(c1cccc(C)c1)[C@@]1(C(=O)OC)CCCC1=O (stereo not given in full)
COC(=O)NC(CC(C)=O)c1cccc(F)c1 (stereo not given)
O=C1C=CC2(OCCCO2)C(Br)=C1
OCC1OC(C#Cc2ccccc2)C=CC1OCc1ccccc1 (stereo not given)
C=CCC1C=CC(OC(=O)OCC)C(COC(=O)OCC)O1 (stereo not given)
CC(C)CN1CCc2nc(-c3ccccc3)c3c(c2CC1)COC(C)C3 (stereo not given)
CCOC(=O)CCCCC1=CC2=CC(=O)C(C)(O)C(=O)C2=CO1 (stereo not given)
COC(=O)NC(CC(C)=O)c1cccs1 (stereo not given)
COC(=O)NC(CC(C)=O)c1ccccc1 (stereo not given)
CC(O)CCCCCCC/C=C/C=C/C(N)=O (stereo not given)
COC(=O)NC(c1ccc2ccccc2c1)C(C(C)=O)C(=O)OC (stereo not given)
CCOC(=O)OCC1OC(C#CC(C)(C)C)C=CC1OC(=O)OCC (stereo not given)
CC12C=C(/C=C/c3ccc(F)cc3)C(C)(C1)C(c1ccc(F)cc1)CC2=O (stereo not given)
CCN1C(C)=C(C(=O)OC)C(c2ccccc2)N2C(=O)[C@@]3(C(=O)OC)O[C@@]12C1C(=O)N(c2ccccc2)C(=O)C13 (stereo not given in full)
CCOC(=O)[C@]1(C(NC(=O)OC)c2cccc(C)c2)CCCC1=O (stereo not given in full)
CC(=O)OCC1OC(C#CC(C)(C)C)C=CC1OC(C)=O (stereo not given)
COc1ccc(OC)c(C2OCCC=CC2C)c1 (stereo not given)
COC(=O)NC(CC(C)=O)c1ccc(F)cc1 (stereo not given)
CCN1C(C)=C(C(=O)OC)C(c2ccccc2)N2C(=O)[C@@]3(C(=O)OC)O[C@@]12C1C(=O)N(C)C(=O)C13 (stereo not given in full)
COC(=O)CC1=COC(O)C2C(CO)=CC[C@@H]12 (stereo not given in full)
COC(=O)NC(c1cccc(F)c1)[C@@]1(C(=O)OC)CCCC1=O (stereo not given in full)
CC(C)C(=O)NC(=O)C1CCCN1C(=O)/C=C/c1ccccc1 (stereo not given)
COc1cccc(C2NC(C(=O)O)CCC2C)c1 (stereo not given)
COC(=O)NC(CC(C)=O)c1ccc(Cl)cc1 (stereo not given)
CC12C=C(/C=C/C=C/c3ccco3)C(C)(C1)C(/C=C/c1ccco1)CC2=O (stereo not given)
CC1CCC2C(=O)N3CCCC3C(=O)N2C1c1ccc(Br)cc1 (stereo not given)
CC1(C)Oc2cc3c(cc2O1)OC(C)(C)O3
COc1cc(C2c3[nH]c4ccccc4c3CC3C(=O)N4C(Cc5c([nH]c6ccccc56)C4c4cc(OC)c(OC)c(OC)c4)C(=O)N32)cc(OC)c1OC (stereo not given)
COC1C(O)COC1/C=C/c1ccccc1 (stereo not given)
COC(=O)NC(c1ccc(Cl)cc1)C(C(C)=O)C(=O)OC (stereo not given)
COC(=O)NC(c1cccc(C)c1)[C@]1(C(C)=O)CCCC1=O (stereo not given in full)
COC(=O)NC(CC(C)=O)c1cccc(C)c1 (stereo not given)
CC(=O)OCC1OC(c2ccc(C(C)=O)cc2)C=CC1OC(C)=O (stereo not given)
CCN1C(C)=C(C(=O)OC)C(c2ccccc2)N2C(=O)[C@](O)(C(=O)OC)CC(C(C)=O)=C12 (stereo not given in full)
CCC(=O)[C@@]1(O)C(=O)N2C(=C3C(=O)OCCC31)N(Cc1ccccc1)C(C)=C(C(=O)OC)C2c1ccccc1 (stereo not given in full)
CCOC(=O)OCC1OC(c2ccccc2)C=CC1Oc1ccc2oc(=O)cc(C)c2c1 (stereo not given)
CCCc1cc2c(c(=O)o1)C(O)C1OC1C2=O (stereo not given)
CC1CCC(C(=O)O)NC1c1cccc(N2CCCC2=O)c1 (stereo not given)
Cc1cc(=O)oc2cc(OC3C=CC(C#CC(C)(C)C)OC3CO)ccc12 (stereo not given)

The molecules below were run against Cytochrome P450 2C19 (Homo sapiens) (UniProt P33261) (assay: qHTS Assay for Inhibitors and Substrates of Cytochrome P450 2C19 (AID 899; also: nearly all actives have a fitted effect of over 60% in size; also: potency is read from the fitted curve at half-maximal effect)). Settings: recombinant CYP2C19, luciferin-H EGE luminescence; series mostly up to 11.4 µM.
Outline: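 Luminescence readout of luciferin formed from 10uM Luciferin-H EGE (KM level) by 5 nM CYP2C19 in 50mM KPO4. 60 min NADPH-driven reaction at 37C after 10 min compound preincubation; data scaled to 57uM ketoconazole inhibition.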

Chain of Cytochrome P450 2C19 (Homo sapiens) (P33261 whole entry, looked up): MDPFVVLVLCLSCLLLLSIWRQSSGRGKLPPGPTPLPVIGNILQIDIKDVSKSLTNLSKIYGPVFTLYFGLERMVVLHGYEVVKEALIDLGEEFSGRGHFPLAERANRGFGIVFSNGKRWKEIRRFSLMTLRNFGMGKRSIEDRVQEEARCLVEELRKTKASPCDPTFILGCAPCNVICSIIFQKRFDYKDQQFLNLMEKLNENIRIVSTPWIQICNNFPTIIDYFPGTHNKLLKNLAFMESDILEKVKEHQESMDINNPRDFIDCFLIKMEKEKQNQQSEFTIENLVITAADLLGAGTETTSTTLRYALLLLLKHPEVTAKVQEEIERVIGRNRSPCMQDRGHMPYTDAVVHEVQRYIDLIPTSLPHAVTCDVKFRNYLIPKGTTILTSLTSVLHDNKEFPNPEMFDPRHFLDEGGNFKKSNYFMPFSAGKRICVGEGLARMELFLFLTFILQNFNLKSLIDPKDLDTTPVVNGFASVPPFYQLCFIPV

Potency, inactive:
COC(=O)NC(c1ccco1)[C@@]1(C(=O)OC)CCCC1=O (stereo not given in full)
COC(=O)NC(c1cccc(C)c1)[C@@]1(C(=O)OC)CCCC1=O (stereo not given in full)
COC(=O)NC(CC(C)=O)c1cccc(F)c1 (stereo not given)
O=C1C=CC2(OCCCO2)C(Br)=C1
CC(C)CN1CCc2nc(-c3ccccc3)c3c(c2CC1)COC(C)C3 (stereo not given)
CCOC(=O)CCCCC1=CC2=CC(=O)C(C)(O)C(=O)C2=CO1 (stereo not given)
COC(=O)NC(CC(C)=O)c1cccs1 (stereo not given)
COC(=O)NC(CC(C)=O)c1ccccc1 (stereo not given)
CC(O)CCCCCCC/C=C/C=C/C(N)=O (stereo not given)
CCN1C(C)=C(C(=O)OC)C(c2ccccc2)N2C(=O)[C@@]3(C(=O)OC)O[C@@]12C1C(=O)N(c2ccccc2)C(=O)C13 (stereo not given in full)
CCOC(=O)[C@]1(C(NC(=O)OC)c2cccc(C)c2)CCCC1=O (stereo not given in full)
CC(=O)OCC1OC(C#CC(C)(C)C)C=CC1OC(C)=O (stereo not given)
COc1ccc(OC)c(C2OCCC=CC2C)c1 (stereo not given)
COC(=O)NC(CC(C)=O)c1ccc(F)cc1 (stereo not given)
CCN1C(C)=C(C(=O)OC)C(c2ccccc2)N2C(=O)[C@@]3(C(=O)OC)O[C@@]12C1C(=O)N(C)C(=O)C13 (stereo not given in full)
COC(=O)CC1=COC(O)C2C(CO)=CC[C@@H]12 (stereo not given in full)
COC(=O)NC(c1cccc(F)c1)[C@@]1(C(=O)OC)CCCC1=O (stereo not given in full)
CC(C)C(=O)NC(=O)C1CCCN1C(=O)/C=C/c1ccccc1 (stereo not given)
COc1cccc(C2NC(C(=O)O)CCC2C)c1 (stereo not given)
COC(=O)NC(CC(C)=O)c1ccc(Cl)cc1 (stereo not given)
CC12C=C(/C=C/C=C/c3ccco3)C(C)(C1)C(/C=C/c1ccco1)CC2=O (stereo not given)
CC1CCC2C(=O)N3CCCC3C(=O)N2C1c1ccc(Br)cc1 (stereo not given)
CC1(C)Oc2cc3c(cc2O1)OC(C)(C)O3
COc1cc(C2c3[nH]c4ccccc4c3CC3C(=O)N4C(Cc5c([nH]c6ccccc56)C4c4cc(OC)c(OC)c(OC)c4)C(=O)N32)cc(OC)c1OC (stereo not given)
COC1C(O)COC1/C=C/c1ccccc1 (stereo not given)
COC(=O)NC(c1cccc(C)c1)[C@]1(C(C)=O)CCCC1=O (stereo not given in full)
COC(=O)NC(CC(C)=O)c1cccc(C)c1 (stereo not given)
CC(=O)OCC1OC(c2ccc(C(C)=O)cc2)C=CC1OC(C)=O (stereo not given)
CCN1C(C)=C(C(=O)OC)C(c2ccccc2)N2C(=O)[C@](O)(C(=O)OC)CC(C(C)=O)=C12 (stereo not given in full)
CCC(=O)[C@@]1(O)C(=O)N2C(=C3C(=O)OCCC31)N(Cc1ccccc1)C(C)=C(C(=O)OC)C2c1ccccc1 (stereo not given in full)
CCOC(=O)OCC1OC(c2ccccc2)C=CC1Oc1ccc2oc(=O)cc(C)c2c1 (stereo not given)
CCCc1cc2c(c(=O)o1)C(O)C1OC1C2=O (stereo not given)
CC1CCC(C(=O)O)NC1c1cccc(N2CCCC2=O)c1 (stereo not given)
Cc1cc(=O)oc2cc(OC3C=CC(C#CC(C)(C)C)OC3CO)ccc12 (stereo not given)

Potency, active:
OCC1OC(C#Cc2ccccc2)C=CC1OCc1ccccc1 (stereo not given) 12.6 nM
C=CCC1C=CC(OC(=O)OCC)C(COC(=O)OCC)O1 (stereo not given) 794 nM
COC(=O)NC(c1ccc2ccccc2c1)C(C(C)=O)C(=O)OC (stereo not given) 1260 nM
CCOC(=O)OCC1OC(C#CC(C)(C)C)C=CC1OC(=O)OCC (stereo not given) 2510 nM
CC12C=C(/C=C/c3ccc(F)cc3)C(C)(C1)C(c1ccc(F)cc1)CC2=O (stereo not given) 2510 nM
COC(=O)NC(c1ccc(Cl)cc1)C(C(C)=O)C(=O)OC (stereo not given) 1580 nM
